Screening results deposited in PubChem by several laboratories.
FXN GAA850 act – FXN promoter activators, primary screen, cell-based, luciferase luminescence, HEK293 lucGAA850; AID 540364, 2011; HEK293 lucGAA850 FXN promoter luciferase reporter, 24 h; percent of 10 µM SAHA response; 360,000 tested, 0.56% active; activation, % at 6 µM;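 active = activation above the average of all compounds screened plus 3 SD, cutoff fixed separately per campaign, cut at about 7.5% in these data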
SMARCA2 activ – SMARCA2 (BRM) function activators, primary screen, cell-based, luminescence, high throughput; MG213 cells, MMTV-luciferase reporter, dexamethasone, overnight; activation, % at 9.1 µM; 370,000 tested, 1% active; in the data active = activation above about 7.8%
GalR3 antagonist – GalR3 antagonists in HEK293 cells, primary screen, cell-based, fluorescence readout; AID 651719, 2012; HEK293 GalR3-CNG cAMP membrane potential fluorescence; galR3 body fused to GalR1 C-terminus; inhibition, % at 3 µM; Galanin receptor type 3 (Homo sapiens), O60755; 360,000 tested, 0.44% active;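 active = inhibition above the screen-wide average plus 3 SD, cut at about 13% in these data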;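 note: forskolin and galanin both at EC90 stimulate the cells; cAMP rise reported by CNG channel membrane potential dye signal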
Target sequence (O60755 1-299 limits assumed): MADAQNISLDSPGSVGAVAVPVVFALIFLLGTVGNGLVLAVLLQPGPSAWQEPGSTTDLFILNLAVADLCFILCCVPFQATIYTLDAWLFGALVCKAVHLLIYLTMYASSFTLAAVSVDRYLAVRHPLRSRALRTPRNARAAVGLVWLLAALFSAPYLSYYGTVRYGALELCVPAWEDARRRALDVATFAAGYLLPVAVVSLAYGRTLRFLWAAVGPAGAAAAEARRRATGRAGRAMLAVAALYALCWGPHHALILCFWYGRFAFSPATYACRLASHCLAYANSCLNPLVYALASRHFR
Hsp70 activator – Hsp70 transcriptional activators, primary screen, cell-based, HeLa, Hsp70 promoter luciferase, luminescence, 10 µM; activation, % at 10 µM; HeLa Hsp70 promoter luciferase reporter; scaled: vehicle 0, proteasome-inhibitor control 100%; 200,000 tested, 0.04% active; AID 1203, 2008;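 active = activation above the mean across all tested compounds plus 3 SD, cutoff set per campaign, cut at about 5.5% in these data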
HIF act – HIF pathway transcriptional activators, primary screen, cell-based, U2OS HRE-luciferase, luminescence; U2OS HRE-luciferase reporter; normalized: DMSO 0%, desferrioxamine 100%; 300,000 tested, 0.32% active; AID 1910, 2009; activation, % at 7.5 µM (by protocol);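 active = mean activation of at least 10% of the iron chelator positive control signal, with at least half of replicates also reaching 10%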
GAA30 counter – GAA30 FXN promoter activators, confirmation, counter-screen for GAA850 frataxin promoter activator project, cell-based, luminescence, HEK293, lucGAA30, triplicate | shares compounds with FXN GAA850 act | HEK293 lucGAA30 FXN promoter luciferase, 24 h; DMSO = 0%, 5 µM ipriflavone = 100% | activation, % at 6 µM | 1,900 tested, 66% active | AID 588350, 2011;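 active = mean activation above the mean of solvent-only control wells plus 3 SD, cut at about 22% in these data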;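 note: counterscreen of GAA850 promoter hits where activity marks nonselective or luminescence artifacts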
FXN GAA850 conf – FXN GAA850 promoter activators in reporter cells, confirmation, cell-based, luminescence, HEK293 lucGAA850, triplicate; shares compounds with FXN GAA850 act; HEK293 lucGAA850 FXN promoter luciferase reporter, 24 h; 100% = activation by SAHA; activation, % at 6 µM; 1,900 tested, 86% active; AID 588351, 2011;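 active = mean activation above a set limit taken from the primary screen, cut at about 8% in these data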
Large screens that a line does not name were inactive (follow-up assays come after a bar, where shown); ! = a repeat was not active. A selection: hits, their analogues and other compounds. The true share with any hit is near 2.2%.

CC(C)C[C@@]12C(=O)N(c3cccc(F)c3)C(=O)N1[C@H](c1ccc(F)cc1)[C@@H]1C(=O)N(C3CCCCC3)C(=O)[C@@H]12	FXN GAA850 act 12 (no result: Hsp70 activator) | GAA30 counter inactive | FXN GAA850 conf 14
CN1C(=O)/C(=C\c2ccncc2)SC1=Nc1ccccc1	FXN GAA850 act 8.4 | GAA30 counter inactive | FXN GAA850 conf inactive
COc1ccc(C2C=C(C34CC5CC(CC(C5)C3)C4)NC(=S)N2)cc1OC (stereo not given)	FXN GAA850 act 7.7 | GAA30 counter inactive | FXN GAA850 conf 11
CN=c1scc(-c2ccc(F)cc2)n1/N=C/c1ccc(O)c(O)c1	FXN GAA850 act 9.3 (no result: HIF act) | GAA30 counter 34.1 | FXN GAA850 conf 14.0
COc1ccc(-n2c(SCC(=O)Nc3ccc(Oc4ccccc4)cc3)nnc2-c2ccco2)cc1	none (no result: FXN GAA850 act, GalR3 antagonist, Hsp70 activator, HIF act)
COc1ccccc1-c1cc(C(F)(F)F)nc(N2CCCC2)n1	none
O=C1c2ccccc2C(=O)N1c1cccc(-c2csc(Nc3ccc4c(c3)OCO4)n2)c1	none (no result: FXN GAA850 act, SMARCA2 activ, GalR3 antagonist, HIF act)
c1ccc(-c2nnc(-c3ccccn3)c(-c3ccccn3)n2)nc1	none (no result: Hsp70 activator)
CC[C@@]1(C(=O)OC)N[C@H](CN(C)C(=O)Nc2ccc(C)cc2)[C@@H]2C(=O)N(Cc3ccccc3)C(=O)[C@@H]21	FXN GAA850 act 15 (no result: Hsp70 activator, HIF act) | GAA30 counter 42 | FXN GAA850 conf 14
COc1ccc(CC(=O)Nc2ccc(C)cc2S(=O)(=O)N2CCOCC2)cc1OC	none (no result: FXN GAA850 act, GalR3 antagonist, Hsp70 activator, HIF act)
Cc1ccc(NC(=O)CCc2nnc3ccc(N4CCOCC4)nn23)cc1C	FXN GAA850 act 12.9 (no result: Hsp70 activator) | GAA30 counter inactive | FXN GAA850 conf inactive
COc1ccc2c(c1)CC(C)C/C2=N\NC(=O)c1ccco1 (stereo not given)	none
CN1CCN(C(=S)NC(=O)/C=C/c2ccccc2Cl)CC1	none
CC[C@@]1(C(=O)OC)N[C@H](CN(C)C(=O)Nc2ccc(F)cc2)[C@@H]2C(=O)N(Cc3ccccc3)C(=O)[C@@H]21	FXN GAA850 act 9.6 (no result: Hsp70 activator, HIF act) | GAA30 counter 38 | FXN GAA850 conf 18
CC1(Cc2ccc(Cl)cc2)C(=O)Nc2ccc(S(=O)(=O)NC3CCCCC3)cc21 (stereo not given)	FXN GAA850 act 8.3 (no result: Hsp70 activator, HIF act) | GAA30 counter inactive | FXN GAA850 conf inactive
COCCNC(=O)C1(C)C=CC2(CCCCC2)N1C(=O)c1ccccc1 (stereo not given)	none
CC(=O)c1ccc(C(=O)NC2CCCN(Cc3ccccc3F)C2)s1 (stereo not given)	none (no result: Hsp70 activator)
O=C(CNc1cccc2ccccc12)N/N=C/c1ccc[nH]1	none (no result: Hsp70 activator)
CN1CCSc2ccc(C(=O)Nc3ccc(Cl)cc3)cc21	FXN GAA850 act 7.8 (no result: Hsp70 activator) | GAA30 counter 120 | FXN GAA850 conf 45
CN(Cc1cccc2cnccc12)C(=O)c1cc(COc2ccc(F)cc2F)on1	none (no result: Hsp70 activator)
Cc1ccc(Cn2c(SCC(=O)NCc3ccco3)nc3ccsc3c2=O)cc1	FXN GAA850 act 8.8 | GAA30 counter 31 | FXN GAA850 conf 17
COc1ccc(-c2cn3cc(C)ccc3n2)cc1OC	none
COc1ccc(/C=N/Nc2ccc(C(=O)O)cc2)cc1Br	none
COC(=O)[C@]12C[C@H](CC(=O)N3CCN(C(=O)c4ccco4)CC3)C(=O)N(Cc3ccc(Cl)cc3Cl)C1=C[C@H](C1CCCC1)O[C@@H]2C	none (no result: FXN GAA850 act, GalR3 antagonist, Hsp70 activator, HIF act)
C=CCN1[C@@H](CC(C)C)COc2cccc(F)c2S1(=O)=O	none (no result: FXN GAA850 act, GalR3 antagonist, Hsp70 activator, HIF act)
c1ccc(OCCCn2nnc(-c3ccc(N4CCOCC4)cc3)n2)cc1	FXN GAA850 act 8.6 | GAA30 counter inactive | FXN GAA850 conf 8.6
COCCNC(=S)N(C)[C@H]1C[C@H]2c3[nH]c4c(-c5ccccc5)cccc4c3CCN2C[C@H]1[C@H](C)O	none (no result: FXN GAA850 act, Hsp70 activator, HIF act)
COc1cc(OC)c(OC)cc1CCC(C)NCCC(c1ccccc1)c1ccccc1 (stereo not given)	FXN GAA850 act 13 (no result: Hsp70 activator) | GAA30 counter inactive | FXN GAA850 conf 9.4
CCC(CO)Nc1cccc2c1S(=O)(=O)N(Cc1cn(Cc3ccc(F)cc3)nn1)Cc1ccccc1O2 (stereo not given)	none (no result: FXN GAA850 act, GalR3 antagonist, Hsp70 activator, HIF act)
Cc1cc(C)c(/C=N/NC(=O)c2nnn(-c3nonc3N)c2CN2CCC(C)CC2)c(C)c1	none (no result: Hsp70 activator)
Cc1ccccc1S(=O)(=O)N(C)C[C@@H]1OCc2cn(nn2)CCCC(=O)N([C@@H](C)CO)C[C@H]1C	none (no result: FXN GAA850 act, Hsp70 activator, HIF act)
CCOC(=O)N1C(=O)C[C@](Sc2ccc(OC)cc2)(C(=O)N2CCOCC2)[C@H]1c1ccc(OC)cc1	none (no result: FXN GAA850 act, GalR3 antagonist, Hsp70 activator, HIF act)
CN1OC[C@@H]2CN(C(=O)CCc3ccccc3)[C@H](c3ccc(-n4ccnc4)cc3)C[C@@H]21	none (no result: FXN GAA850 act, Hsp70 activator, HIF act)
Cc1ccc(/C=C/C(=O)N2CCN(S(=O)(=O)c3ccc(C)c(C)c3)CC2)o1	FXN GAA850 act 7.6 | GAA30 counter inactive | FXN GAA850 conf inactive
C=CCOC(=O)C1=C(C)NC(SCC(=O)Nc2nccs2)=C(C#N)C1c1ccc(Cl)cc1 (stereo not given)	FXN GAA850 act 9.6 | GAA30 counter inactive | FXN GAA850 conf 8.9
COc1ccc(N2Cc3ccc(OC)c(OC)c3C2=O)cc1	FXN GAA850 act 8.5 (no result: Hsp70 activator) | GAA30 counter 100.5 | FXN GAA850 conf 28.3
COc1ccc(-c2cn3ccccc3n2)cc1OC	FXN GAA850 act 7.9 | GAA30 counter 145.5 | FXN GAA850 conf 44.4
CCOC(=O)c1cnc2cc3c(cn2c1=O)CCCC3	FXN GAA850 act 8.2 | GAA30 counter 98 | FXN GAA850 conf 34
Cc1cc(NC(=O)c2ccc3nc(C)sc3c2)no1	FXN GAA850 act 7.7 | GAA30 counter 111 | FXN GAA850 conf 33
Cc1nc(N2CCCCC2C)c2nnn(Cc3ccccc3)c2n1 (stereo not given)	none (no result: FXN GAA850 act, GalR3 antagonist, Hsp70 activator, HIF act)
COc1cc(OC)cc(-c2cc3cc(F)ccc3cn2)c1	FXN GAA850 act 8.0 (no result: Hsp70 activator, HIF act) | GAA30 counter 95 | FXN GAA850 conf 36
Cc1nn(-c2ccccc2)c(C)c1/C=N\N1CCN(Cc2ccccc2Cl)CC1	none (no result: FXN GAA850 act, GalR3 antagonist, Hsp70 activator, HIF act)
COc1ccc(N=NC2=C(O)CC(C)(C)CC2=O)cc1	none
N#CCCN1CCN(C(=S)c2ccc(-c3ccc(Cl)c(Cl)c3)o2)CC1	FXN GAA850 act 8.7 | GAA30 counter 72.0 | FXN GAA850 conf 30.2
CCCCOP(=O)(c1ccc(N(C)C)cc1)C(O)c1c(Cl)cccc1Cl (stereo not given)	FXN GAA850 act 16 (no result: Hsp70 activator) | GAA30 counter inactive | FXN GAA850 conf 11
C[C@H](CO)N1C[C@H](C)[C@H](CN(C)C(=O)c2ccccc2)OCc2ccccc2-c2c(n(C)c3ccccc23)C1=O	FXN GAA850 act 8.5 (no result: Hsp70 activator, HIF act) | GAA30 counter inactive | FXN GAA850 conf inactive
CCC(=O)c1ccc2c(c1)OCCO2	none (no result: Hsp70 activator)
